PubChem BioAssay
Values without a mark were called inactive. Activity calls are given as the source filed them. Rule as the data show it, unless noted: active = inhibition above about 28%; inactive = the rest.

Experiments:
[1] = target: Nuclear receptor coactivator 3 (Homo sapiens) (UniProt Q9Y6Q9); experiment: SRC3 coactivator transcriptional activity inhibitors, confirmation, cell-based, luminescence, quadruplicate (AID 588792;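 active = mean inhibition over 43.08%, the solvent-only control mean plus 3 SD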;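 also: 0% = DMSO treated cells and 100% = gossypol at 36 µM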); settings: HEK293 GAL4-SRC3 luciferase reporter, at 3.6 µM, hits give high values
[2] = system: transactivating tegument protein VP16 (Human herpesvirus 1), Gal4-VP16 luciferase reporter; experiment: VP16 transactivation inhibitors, counter-screen for SRC3 inhibitor project, cell-based, luminescence, high throughput (AID 588794; in the data active = inhibition above about 30%); settings: mammalian cells, VP16-driven luciferase reporter luminescence; at 3.6 µM; hits give high values
[3] = target: Nuclear receptor coactivator 1 (Homo sapiens) (UniProt Q15788); experiment: SRC1 coactivator transcriptional activity inhibitors, confirmation, cell-based, luminescence, quadruplicate (AID 588820;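 active = mean inhibition above 46.68%, the untreated control wells mean plus 3 SD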;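 also: 0% = DMSO wells and 100% = gossypol 36 µM treated wells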); settings: HEK293 GAL4-SRC1 luciferase reporter, at 3.6 µM, hits give high values
[4] = VP16 transactivation inhibitors, counter-screen for SRC1 inhibitor project, cell-based, luminescence, high throughput (AID 588824; in the data active = inhibition above about 25%); settings: cell-based VP16 transactivation luciferase luminescence; at 3.6 µM; hits give high values
[5] = StAR promoter reporter inhibitors, counter-screen for LRH-1 inverse agonist project, cell-based, luminescence, high throughput (AID 651611); settings: StAR promoter luciferase reporter counterscreen, at 3.6 µM, hits give high values
[6] = target: Nuclear receptor subfamily 5 group A member 2 (Homo sapiens) (UniProt O00482); experiment: LRH-1 (NR5A2) inverse agonists, retest, confirmation, cell-based, luminescence (AID 651613; in the data active = inhibition above about 42%;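 also: HEK293T cells co-transfected with LRH-1 and StAR promoter luciferase reporter; 0% = vehicle wells and 100% = parental cells lacking receptor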); settings: cell-based LRH-1 luciferase reporter, inverse agonism; at 3.6 µM; hits give high values
[7] = target: Steroidogenic factor 1 (Homo sapiens) (UniProt Q13285); experiment: SF1 (NR5A1) inverse agonists, counter-screen for LRH-1 inverse agonist project, cell-based, luminescence, high throughput (AID 651614; in the data active = inhibition above about 44%;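 also: cells cotransfected with StAR promoter reporter and SF1 expression vector; 0% = vehicle on cells with receptor and 100% = vehicle on cells lacking receptor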); settings: cell-based SF1 luciferase reporter, at 3.6 µM, hits give high values
[8] = VP16 transactivation reporter inhibitors, counter-screen for LRH-1 inverse agonist project, cell-based, luminescence, high throughput (AID 651615; in the data active = inhibition above about 33%); settings: Gal4-VP16 luciferase reporter cells, at 3.6 µM, hits give high values

Sequence of Nuclear receptor coactivator 3 (Homo sapiens) (Q9Y6Q9 whole entry, looked up, the tested form may be a part): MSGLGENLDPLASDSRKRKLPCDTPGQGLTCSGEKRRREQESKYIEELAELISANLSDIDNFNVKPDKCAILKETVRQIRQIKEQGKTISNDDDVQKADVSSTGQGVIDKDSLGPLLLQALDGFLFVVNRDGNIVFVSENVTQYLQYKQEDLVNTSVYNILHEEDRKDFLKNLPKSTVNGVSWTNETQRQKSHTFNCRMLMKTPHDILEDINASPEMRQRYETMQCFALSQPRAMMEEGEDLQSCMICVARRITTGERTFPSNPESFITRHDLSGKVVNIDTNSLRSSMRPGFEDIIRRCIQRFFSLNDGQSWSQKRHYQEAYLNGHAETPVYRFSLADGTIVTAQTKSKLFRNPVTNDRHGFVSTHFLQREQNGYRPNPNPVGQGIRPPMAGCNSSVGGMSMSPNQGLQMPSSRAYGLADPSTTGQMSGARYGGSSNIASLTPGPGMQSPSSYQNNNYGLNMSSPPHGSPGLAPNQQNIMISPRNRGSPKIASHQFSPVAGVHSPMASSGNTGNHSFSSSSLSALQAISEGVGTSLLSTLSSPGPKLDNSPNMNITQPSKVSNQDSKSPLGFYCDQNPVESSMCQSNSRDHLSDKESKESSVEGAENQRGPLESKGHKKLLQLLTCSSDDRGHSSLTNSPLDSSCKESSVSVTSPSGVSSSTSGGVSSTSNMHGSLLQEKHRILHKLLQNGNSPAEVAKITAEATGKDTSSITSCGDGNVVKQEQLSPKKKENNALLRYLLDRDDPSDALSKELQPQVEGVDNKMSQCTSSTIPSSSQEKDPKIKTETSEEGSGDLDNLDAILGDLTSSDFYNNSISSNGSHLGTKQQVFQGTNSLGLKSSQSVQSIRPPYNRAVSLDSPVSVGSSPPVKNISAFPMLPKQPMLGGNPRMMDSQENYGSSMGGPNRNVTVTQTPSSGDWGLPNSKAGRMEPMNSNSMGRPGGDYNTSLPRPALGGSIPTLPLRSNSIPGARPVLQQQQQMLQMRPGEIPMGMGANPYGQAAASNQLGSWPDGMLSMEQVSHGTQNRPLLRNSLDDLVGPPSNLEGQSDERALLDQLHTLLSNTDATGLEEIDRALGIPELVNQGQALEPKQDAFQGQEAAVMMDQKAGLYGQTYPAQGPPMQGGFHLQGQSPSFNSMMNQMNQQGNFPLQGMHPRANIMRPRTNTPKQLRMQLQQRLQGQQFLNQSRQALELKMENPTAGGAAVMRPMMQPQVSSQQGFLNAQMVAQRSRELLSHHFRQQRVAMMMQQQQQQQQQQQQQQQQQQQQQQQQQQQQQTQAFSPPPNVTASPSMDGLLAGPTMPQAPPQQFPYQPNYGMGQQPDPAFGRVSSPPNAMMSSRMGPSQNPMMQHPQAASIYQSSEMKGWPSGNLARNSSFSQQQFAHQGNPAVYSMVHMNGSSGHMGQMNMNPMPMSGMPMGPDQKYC
Sequence of Steroidogenic factor 1 (Homo sapiens) (Q13285 whole entry, looked up, the tested form may be a part): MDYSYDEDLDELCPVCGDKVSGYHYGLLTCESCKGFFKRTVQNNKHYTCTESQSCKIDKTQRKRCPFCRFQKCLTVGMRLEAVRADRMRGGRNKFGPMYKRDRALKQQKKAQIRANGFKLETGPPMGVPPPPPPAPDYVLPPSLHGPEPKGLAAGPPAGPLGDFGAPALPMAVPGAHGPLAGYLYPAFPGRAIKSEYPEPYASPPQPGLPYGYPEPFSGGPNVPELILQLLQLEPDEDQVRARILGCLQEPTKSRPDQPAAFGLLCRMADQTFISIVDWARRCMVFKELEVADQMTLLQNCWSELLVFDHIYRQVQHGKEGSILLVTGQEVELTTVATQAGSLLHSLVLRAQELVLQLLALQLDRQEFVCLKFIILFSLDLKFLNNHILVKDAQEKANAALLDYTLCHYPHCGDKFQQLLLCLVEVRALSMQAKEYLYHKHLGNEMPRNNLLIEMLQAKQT
Sequence of Nuclear receptor coactivator 1 (Homo sapiens) (Q15788 whole entry, looked up, the tested form may be a part): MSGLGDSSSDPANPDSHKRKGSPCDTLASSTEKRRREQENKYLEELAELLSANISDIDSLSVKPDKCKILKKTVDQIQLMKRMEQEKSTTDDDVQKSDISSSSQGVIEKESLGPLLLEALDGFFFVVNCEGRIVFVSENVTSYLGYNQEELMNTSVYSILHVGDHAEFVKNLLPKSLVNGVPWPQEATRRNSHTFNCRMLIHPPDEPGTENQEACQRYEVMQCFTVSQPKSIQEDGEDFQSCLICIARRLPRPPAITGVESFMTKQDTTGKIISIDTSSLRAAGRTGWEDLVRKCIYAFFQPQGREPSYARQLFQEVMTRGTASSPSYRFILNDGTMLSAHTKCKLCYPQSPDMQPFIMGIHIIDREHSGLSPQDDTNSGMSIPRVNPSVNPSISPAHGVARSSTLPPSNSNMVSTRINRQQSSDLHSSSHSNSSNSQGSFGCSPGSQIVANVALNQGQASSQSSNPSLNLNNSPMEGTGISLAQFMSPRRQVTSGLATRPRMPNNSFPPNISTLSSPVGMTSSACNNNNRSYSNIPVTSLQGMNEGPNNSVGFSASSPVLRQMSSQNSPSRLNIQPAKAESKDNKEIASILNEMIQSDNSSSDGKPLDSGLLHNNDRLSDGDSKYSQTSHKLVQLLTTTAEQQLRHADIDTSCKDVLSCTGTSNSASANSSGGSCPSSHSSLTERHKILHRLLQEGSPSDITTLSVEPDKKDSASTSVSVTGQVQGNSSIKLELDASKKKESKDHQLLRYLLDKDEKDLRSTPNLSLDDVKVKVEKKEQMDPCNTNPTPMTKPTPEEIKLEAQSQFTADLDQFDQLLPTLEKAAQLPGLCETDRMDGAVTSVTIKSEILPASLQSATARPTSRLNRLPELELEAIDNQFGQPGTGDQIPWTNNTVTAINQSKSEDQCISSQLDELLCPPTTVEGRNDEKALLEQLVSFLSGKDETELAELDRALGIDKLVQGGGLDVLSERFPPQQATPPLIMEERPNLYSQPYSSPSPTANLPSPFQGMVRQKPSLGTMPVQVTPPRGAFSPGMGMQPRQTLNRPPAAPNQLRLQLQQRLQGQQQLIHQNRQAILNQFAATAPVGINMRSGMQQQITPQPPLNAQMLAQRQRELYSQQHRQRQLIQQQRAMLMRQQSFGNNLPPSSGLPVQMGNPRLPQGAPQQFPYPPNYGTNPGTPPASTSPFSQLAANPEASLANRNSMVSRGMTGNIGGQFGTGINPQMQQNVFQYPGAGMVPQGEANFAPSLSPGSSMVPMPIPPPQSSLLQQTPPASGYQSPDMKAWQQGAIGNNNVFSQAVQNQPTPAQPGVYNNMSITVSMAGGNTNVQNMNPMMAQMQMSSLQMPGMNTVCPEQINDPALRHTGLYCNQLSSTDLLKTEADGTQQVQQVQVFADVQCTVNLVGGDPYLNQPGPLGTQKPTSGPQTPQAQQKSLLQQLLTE
Sequence of Nuclear receptor subfamily 5 group A member 2 (Homo sapiens) (O00482 whole entry, looked up): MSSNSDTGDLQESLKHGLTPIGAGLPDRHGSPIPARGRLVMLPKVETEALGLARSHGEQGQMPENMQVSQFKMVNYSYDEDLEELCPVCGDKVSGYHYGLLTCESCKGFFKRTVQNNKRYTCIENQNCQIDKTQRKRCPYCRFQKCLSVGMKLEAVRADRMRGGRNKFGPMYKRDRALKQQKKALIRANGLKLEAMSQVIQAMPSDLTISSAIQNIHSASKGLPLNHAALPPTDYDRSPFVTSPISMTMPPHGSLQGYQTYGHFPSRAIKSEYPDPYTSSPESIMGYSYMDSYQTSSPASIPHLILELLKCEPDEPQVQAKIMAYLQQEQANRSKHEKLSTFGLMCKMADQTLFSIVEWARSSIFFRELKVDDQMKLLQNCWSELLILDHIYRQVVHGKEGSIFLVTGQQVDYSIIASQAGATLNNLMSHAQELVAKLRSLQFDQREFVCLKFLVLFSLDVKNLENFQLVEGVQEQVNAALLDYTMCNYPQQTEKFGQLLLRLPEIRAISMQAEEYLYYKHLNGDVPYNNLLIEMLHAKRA

SMILES | inhibition [1] | inhibition [2] | inhibition [3] | inhibition [4] | inhibition [5] | inhibition [6] | inhibition [7] | inhibition [8]
CN(Cc1cnc2nc(N)nc(N)c2n1)c1ccc(C(=O)N[C@@H](CCC(=O)O)C(=O)O)cc1 | 66.7% (active) | 12.6% | 35% | 8.93% | 76.9% (active) | 54.9% (active) | 55.4% (active) | 22.7%
C=C1C(=O)C23C(O)C1CCC2C12CCCC(C)(COC(C)=O)C1C(O)C3(O)OC2 (centres undefined) | 66.6% (active) | 58.3% (active) | 20.7% | 57.9% (active) | 71.9% (active) | 63.7% (active) | 74.4% (active) | 82.5% (active)
CCCCCCCC[n+]1cccc2c3ccccc3ccc21 | 78.5% (active) | 81.6% (active) | 59.1% (active) | 83.7% (active) | 77% (active) | 107% (active) | 92.8% (active) | 93.8% (active)
COc1cccc(/C=N/Nc2ccc(C(=O)O)cc2)c1O | 68% (active) | 63.8% (active) | 12.8% | 64.4% (active) | 68.7% (active) | 68.3% (active) | 73% (active) | 68.7% (active)
Clc1ccc(OCCN2CCN(c3ncnc4sccc34)CC2)cc1 | 14.2% | 40.4% (active) | -17.4% | 42.2% (active) | 34.8% (active) | 58.5% (active) | 50.2% (active) | 46.7% (active)
N=c1c2c(n(Cc3ccc(F)cc3)c3c1CCC3)CCC2 | 25.9% | 42.9% (active) | 17.8% | 43.6% (active) | 41.6% (active) | 80.3% (active) | 69% (active) | 69.2% (active)
Cn1c(=O)c2cc(NC(=O)CCc3ccc(O)cc3)ccc2n1Cc1cccc(C(F)(F)F)c1 | 34.4% | 64.2% (active) | 38.7% | 66% (active) | 63.3% (active) | 80% (active) | 80.1% (active) | 76.9% (active)
c1ccc(-c2nn(-c3ccccc3)[n+](-c3ccccc3)n2)cc1 | 20.3% | 14.7% | -0.24% | 15.6% | 23.8% | 43.8% (active) | 46% (active) | 48.5% (active)
CC(=NNC(=S)Nc1cccc(C)c1)c1ccccn1 | 65.8% (active) | 67.1% (active) | 1.68% | 66.7% (active) | 85.1% (active) | 99.3% (active) | 92.4% (active) | 68.8% (active)
NCCCNc1nc(N)c([N+](=O)[O-])c(NC2CCCCC2)n1 | 62.2% (active) | 42.4% (active) | 7.71% | 27.1% (active) | 84.7% (active) | 98.5% (active) | 82.5% (active) | 88.1% (active)
COC(C(=O)C(O)C(C)O)C1Cc2cc3cc(OC4CC(OC5CC(O)C(O)C(C)O5)C(O)C(C)O4)c(C)c(O)c3c(O)c2C(=O)C1OC1CC(OC2CC(OC3CC(O)C(OC)C(C)O3)C(O)C(C)O2)C(O)C(C)O1 (centres undefined) | 93.6% (active) | 93.9% (active) | 78% (active) | 92.2% (active) | 93.6% (active) | 109% (active) | 97.2% (active) | 99.4% (active)
Cc1nn(Cc2ccc(C(=O)Nc3nccs3)cc2)c(C)c1Cl | 21.7% | 45.6% (active) | 17.9% | 43.8% (active) | 46.8% (active) | 62.3% (active) | 67% (active) | 64.6% (active)
O=C(Nc1ccon1)c1nc[nH]c1C(=O)NCc1ccccc1 | 35.1% | 52.7% (active) | 27.6% | 53.3% (active) | 50.5% (active) | 58.4% (active) | 51% (active) | 68% (active)
NC1=C(Cl)C(=O)c2ccc(S(N)(=O)=O)cc2C1=O | 97.5% (active) | 93.7% (active) | 82% (active) | 92.8% (active) | 89.7% (active) | 106% (active) | 94% (active) | 95.8% (active)
Cc1cc2c(=Cc3ccc(N(C)C)cc3)c3ccccc3n2[n+]1C | 44.8% (active) | 74.8% (active) | 23.9% | 74.5% (active) | 76.2% (active) | 108% (active) | 89.4% (active) | 93.4% (active)
COc1ccc(C=C2CS(=O)(=O)CC(=Cc3ccc(OC)cc3)C2=O)cc1 | 29.7% | 46.8% (active) | -73.9% | 55.9% (active) | 43.9% (active) | 83% (active) | 83.7% (active) | 80.1% (active)
CC(=O)Nc1ccc(SCC(=O)c2cc(C)n(Cc3cccs3)c2C)cc1 | 52.1% (active) | 40.1% (active) | -1.59% | 5.47% | -55.3% | -90.8% | -25.9% | -31.9%
N#Cc1cc2c(nc1SCC(=O)N1CCOCC1)CCCCC2 | 21.1% | 21.5% | -34.5% | -17.9% | -55% | -116% | -87.7% | -62.9%
